Shown are actives, neighbours in structure and some others; about 3.1% of the full set was active somewhere.
AF4-AF9 inh: MLL-AF4/AF9 protein interaction inhibition; P42568; inhibition, % at 10 µM; hit rate 0.47% among 350,000; AlphaScreen, biotin-AF4 peptide binding to FLAG-AF9;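 active = every replicate reaching a set inhibition limit, whatever the replicate mean, cut at about 25% in these data; inconclusive = mean inhibition reaches that limit but some replicates miss it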;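 also: 0% = plate neutral control median and 100% = total signal loss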
dFosB act: mouse delta FosB homodimer activation | activation, % at 25 µM | purified delta FosB, TAMRA-CDK5 oligo fluorescence polarization; percent of positive-control signal above neutral wells | hit rate 0.99% among 340,000;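 active = mean activation above about 17%, with every replicate also reaching it, limit read from the data, passing the limit was not always enough; inconclusive = only one of the two conditions met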
Target sequence (P13346 whole entry, looked up): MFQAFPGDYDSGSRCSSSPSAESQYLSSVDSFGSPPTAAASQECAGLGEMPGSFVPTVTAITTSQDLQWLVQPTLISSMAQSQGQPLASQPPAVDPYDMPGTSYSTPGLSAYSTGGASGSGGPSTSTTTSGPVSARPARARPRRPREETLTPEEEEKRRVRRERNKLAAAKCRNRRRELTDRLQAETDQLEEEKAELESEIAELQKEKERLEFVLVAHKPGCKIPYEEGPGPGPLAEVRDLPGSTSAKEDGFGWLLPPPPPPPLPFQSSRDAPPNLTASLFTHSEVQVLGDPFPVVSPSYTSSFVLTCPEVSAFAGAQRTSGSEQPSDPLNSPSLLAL
GSIS activator: primary screen for activators of insulin secretion dependent on glucose, INS-1E cells, GLuc reporter luminescence; activation, % at 16.6 µM; hit rate 0.61% among 370,000; INS-1E GLuc reporter insulin secretion, 2-3 h; AID 743287;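 active = lowest replicate activation of at least 40%, so every replicate reaches that level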;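 also: 0% = median of neutral control wells and 100% = median of IBMX positive control wells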
DENV2 CPE rescue: DENV2-induced cell death inhibition; DENV2-infected cells, cytopathic effect rescue, plate reader; CPE inhibition, % at 9.99 µM; hit rate 1.7% among 350,000; in the data active = CPE inhibition above about 20%, passing the limit was not always enough; inconclusive = no clear call, values can overlap the other calls; tested in BHK-21 cells;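 also: 0% = median of neutral control wells and 100% = median of positive control wells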
RAD52 inh: RAD52 (human) annealing inhibition | P43351 | recombinant RAD52 DNA annealing, FRET fluorescence | inhibition, % at 18.7 µM | hit rate 0.46% among 360,000 | AID 651710;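 active = every replicate showing at least 50% inhibition; inconclusive = mean inhibition at least 50% but not in every replicate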
RAD54 inh: inhibitors of human RAD54 branch migration. Q92698. RAD54 Holliday junction branch migration, FAM/BHQ fluorescence. inhibition, % at 10.4 µM. hit rate 0.14% among 360,000. AID 602329;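 active = mean normalized replicate activity at least 40 and at least half of replicates scoring 40 or more; inconclusive = only one of the two criteria met; inactive = mean below 40 and under half of replicates reaching 40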;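 also: 0% = median of neutral control wells and 100% = median of positive control wells; inhibitors cause a drop in the FAM fluorescence signal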
* marks the source's active call; other numbers are inactive results; i = inactive; ? = inconclusive; . = no result shown.

SMILES	AF4-AF9 inh	dFosB act	GSIS activator	DENV2 CPE rescue	RAD52 inh	RAD54 inh
C[C@@H]1CN([C@H](C)CO)C(=O)c2cc(NS(=O)(=O)c3ccccc3)ccc2O[C@@H](C)CCCCO[C@@H]1CN(C)CC1CC1	5	.	6	0	45	8
Cc1noc(C)c1NC(=O)N(C)C[C@H]1OCCCC[C@H](C)Oc2ccc(NS(=O)(=O)c3ccc(Cl)cc3)cc2C(=O)N([C@H](C)CO)C[C@@H]1C	-17	.	-5	16	-21	-6
CNC[C@H]1Oc2ccc(NC(=O)C3CCCCC3)cc2CC(=O)N([C@H](C)CO)C[C@H]1C	-9	.	10	-2	-11	-8
C[C@@H]1CN([C@@H](C)CO)C(=O)CCCn2nncc2CO[C@H]1CN(C)C(=O)Nc1ccc(C(C)(C)C)cc1	0	.	-9	22*	-10	-4
O=C(C[C@H]1C[C@H]2c3cc(NS(=O)(=O)c4ccc(F)cc4)ccc3O[C@H]2[C@@H](CO)O1)NCc1cccc(F)c1	3	.	-10	-2	5	0
CO[C@H]1CN(C)C(=O)c2cc(NC(=O)NC(C)C)ccc2OC[C@H](C)N(CC2CC2)C[C@H]1C	-13	.	-2	-11	28	-3
Fc1ccccc1-c1ccc(/C=N/Nc2nc3ccccc3[nH]2)o1	8	22*	-16	-2	3	.
C[C@H](CO)N1C[C@H](C)[C@@H](CN(C)C(=O)C2CC2)Oc2ncc(C#CC3CCCC3)cc2C1=O	-1	.	-7	25*	-18	15
CN1[C@@H]2c3ccc(C4=CCCC4)c(=O)n3C[C@H]1[C@H](CO)[C@H]2C(=O)N1CCOCC1	-6	.	21	15	-21	-11
C[C@H](CO)N1C[C@H](C)[C@H](CN(C)S(=O)(=O)c2ccc(Cl)cc2)OCCCC[C@H](C)Oc2ccc(NC(=O)Nc3cccc4ccccc34)cc2C1=O	-3	.	22	-2	5	8
CCc1ccccc1N(C(=O)c1ccco1)C(C(=O)NC1CCCC1)c1cccnc1 (stereo unspecified)	-1	-1	-12	54*	-4	-6
C=C(C)C(=O)N1CC2(CC(c3cccc(NC(=O)COc4ccc(Cl)cc4)c3)=NO2)C[C@@H]1C(N)=O (stereo partly specified)	0	-8	.	34*	-12	7
CC(=O)N1[C@@H]2Cn3c(cccc3=O)[C@H]1[C@@H](C(=O)NCC1CCCCC1)[C@@H]2CO	1	.	0	-6	59*	8
COc1ccc2c3c(n(C)c2c1)[C@H](CO)N(Cc1cc(F)ccc1F)CC31CN(C(C)=O)C1	-1	.	14	0	-7	.
O=C(C[C@H]1CC[C@H]2[C@@H](COC[C@@H](O)CN2C(=O)c2ccc3c(c2)OCO3)O1)NC1CCC1	-1	.	-8	-6	5	3
O=C(Cc1ccccc1)N1CC2(C1)[C@@H](c1ccccc1)[C@@H](CO)N2S(=O)(=O)Cc1ccccc1	-17	.	-13	35*	-51	.
Cc1ccc(S(=O)(=O)Nc2ccc3c(c2)C(=O)N([C@@H](C)CO)C[C@H](C)[C@H](CN(C)C(=O)c2ccncc2)OCCCC[C@H](C)O3)cc1	.	.	7	-3	.	-7
COc1ccc(/C=C(/NC(=O)c2ccc(OC)c(OC)c2)C(=O)NCCc2c[nH]c3ccccc23)cc1	5	-9	4	20*	-8	5
C[C@@H]1CCCCO[C@@H](CN(C)S(=O)(=O)c2ccc(F)cc2)[C@@H](C)CN([C@@H](C)CO)C(=O)c2cc(NC(=O)CCCN(C)C)ccc2O1	3	.	-3	-4	9	13
C[C@H]1CN([C@@H](C)CO)C(=O)Cc2cc(N(C)C)ccc2O[C@H]1CN(C)Cc1ccc(-c2ccccc2)cc1	44*	.	-18	4	1	4
O=C(Cc1ccccn1)N[C@H]1CC[C@H](CCn2cc(-c3cccnc3)nn2)O[C@@H]1CO	2	.	12	58*	-24	-8
C[C@H](CO)N1C[C@H](C)[C@H](CN(C)C(=O)c2ccccn2)Oc2ncc(C3=CCCCC3)cc2C1=O	-4	.	6	62*	0	4
Cc1ccc(Nc2nc(NCc3ccco3)c3ccccc3n2)cc1	18	58*	-13	-4	11	-12
C/C=C(\C)C(=O)N1CC2(CC(c3cccc(NC(=O)COc4ccc(Cl)cc4)c3)=NO2)C[C@@H]1C(N)=O (stereo partly specified)	1	-1	-26	-5	-56	-3
Cc1cccc(C)c1Nc1c(-c2ccccn2)nc2ccccn12	.	4	6	1	7	0
SMILES	AF4-AF9 inh	dFosB act	GSIS activator	DENV2 CPE rescue	RAD52 inh	RAD54 inh
O=C(c1ccco1)N1CCN(C2CN(Cc3ccccc3)S(=O)(=O)C2)CC1 (stereo unspecified)	1	.	47*	-3	-15	2
C[C@H]1CN([C@@H](C)CO)C(=O)Cc2cc(N(C)C)ccc2O[C@H]1CN(C)Cc1ccc2c(c1)OCO2	4	.	19	10	14	7
CCc1cc2c(cc3c(=O)n(CC(=O)NCCCN4CC(C)CC(C)C4)ncn32)s1 (stereo unspecified)	2	-6	.	64*	11	8
O=C(c1ccccc1)c1cc2cc(Cl)ccc2[nH]1	-1	0	41*	-4	-12	-3
COc1cc(NC(C)=O)c2ncccc2c1Br	0	.	.	89*	-6	5
CCn1c(Cl)c(C=O)s/c1=N\S(=O)(=O)c1ccccc1	.	-4	58*	-17	-104	-12
O=C(NCC[C@H]1CC[C@@H](NC(=O)c2cnccn2)[C@H](CO)O1)Nc1ccc(F)cc1	6	.	19	20	-5	-2
CNC[C@H]1Oc2ccc(NC(=O)NC3CCCCC3)cc2CC(=O)N([C@@H](C)CO)C[C@@H]1C	.	.	12	.	.	.
O=S(=O)(N[C@@H]1CCCN(Cc2cccc(OCCO)c2)C1)c1ccc2ccccc2c1	7	.	.	5	19	-11
CCN1CCN(C(=O)/C=C/c2ccc3c(c2)OCO3)CC1	-1	4	1	11	-14	11
CC(=O)c1cccc(NC(=O)c2ccc3c(c2)CCCC3)c1	3	-9	-12	15	-1	-3
COc1ccc(S(=O)(=O)Nc2ccc3c(c2)C(=O)N([C@@H](C)CO)C[C@H](C)[C@@H](CN(C)Cc2ccc(C(=O)O)cc2)OCCCC[C@H](C)O3)cc1	-12	.	15	54*	2	-4
COCC#Cc1cnc2c(c1)C(=O)N([C@H](C)CO)C[C@@H](C)[C@@H](CN(C)S(C)(=O)=O)O2	.	.	21	.	.	-9
CCS(=O)(=O)Nc1ccc2c(c1)C(=O)N(C)C[C@H](OC)[C@@H](C)CN(C(=O)COC)[C@H](C)CO2	3	.	16	82*	0	-5
C[C@@H]1CN([C@@H](C)CO)C(=O)c2cc(NS(C)(=O)=O)ccc2O[C@@H](C)CCCCO[C@@H]1CN(C)C(=O)Nc1ccc(C(F)(F)F)cc1	-17	.	-15	46*	4	.
O=C1/C(=C\c2ccc(Cl)c(Cl)c2)CN(C(=O)CCN2CCOCC2)C/C1=C/c1ccc(Cl)c(Cl)c1	7	13	136*	-1	-106	.
COc1ccc(N2CCN(c3ccc(NC(=O)C4CCCCC4)cc3C#N)CC2)cc1	.	-1	51*	.	.	-2
Fc1ccccc1-c1nc(NCCCN2CCOCC2)c2ccccc2n1	1	-7	6	13	-3	.
COCC(=O)N(C)C[C@@H]1Oc2ncc(-c3ccc(C#N)cc3)cc2C(=O)N([C@@H](C)CO)C[C@H]1C	-3	.	19	-9	-4	3
